Results filed as inconclusive are left out. Active and inactive are the calls of the source. Unless noted, calls follow the shape of the dose curve; as a rule, active = well fitted curve in the direction sought with a large enough effect; inconclusive = small, poorly fitted or top-dose-only effect, or another doubt; inactive = no such curve, though single readings can be large; an effect the other way counts as inactive or inconclusive.
Key:
[1] = biological target: Cytochrome P450 3A4 (Homo sapiens) (UniProt P08684); assay: qHTS Assay for Inhibitors and Substrates of Cytochrome P450 3A4 (AID 884); also: nearly all actives have a fitted effect of over 50% in size; also: potency is read from the fitted curve at half-maximal effect; as to activity change, negative = inhibition: % is scaled to controls: 0 for no effect and ±100 for the full control effect
Procedure, shortened: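 Luminescent readout of luciferin produced by CYP3A4 (20 nM) dealkylation of Luciferin-PPXE, 25 uM (its KM). NADPH-driven reaction ran 60 min at RT after 10 min compound preincubation; data scaled to 57 uM ketoconazole as 100% inhibition.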

[2] = Confirmation and Secondary Assay for Modulators of Hemoglobin Beta Chain Splicing at IVS2 654 locus (AID 910);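 also: HeLa cells stably carrying EGFP split by mutant beta-globin IVS2-654 intron; % of control where 0% means no effect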
Procedure, shortened: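 Readout: per-well total peak green fluorescence (488 nm ex, 500–520 nm em) from objects 5–250 µm, reflecting correct splicing of an EGFP-654 reporter. Compounds were applied for 2 days at 37 °C to overnight-plated HeLa EGFP-654 cells; controls were DMSO and 500 nM IVS2-654 PNA.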

[3] = Confirmation and Secondary Assay for Modulators of Hemoglobin Beta Chain Splicing at IVS2 705 locus (AID 930);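 also: HeLa cells stably expressing the EGFP-705 splicing reporter; GFP fluorescence per well restored by corrected splicing of the IVS2-705 intron in EGFP; % of control where 0% means no effect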
Procedure, shortened: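 HeLa cells stably carrying EGFP interrupted by mutant beta-globin intron 2 (IVS2-705) treated 2 days at 37C with compound; 500 nM antisense PNA as control. Correct splicing read as total peak GFP intensity per well by laser-scanning cytometry.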

[4] = qHTS Assay for Lipid Storage Modulators (AID 1519; calls by dose curve; as to activity change, negative = inhibition: % is scaled to controls: 0 for no effect and ±100 for the full control effect); conditions: Drosophila S3 cells, BODIPY lipid droplet/cell ratio, laser cytometry, cells loaded with oleic acid; for activity change, negative = inhibition: at 57.5 µM (top of the series)
Procedure, shortened: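 Cells seeded at 5,000 per well were treated with compounds over a concentration series and loaded with oleic acid (400 uM, as added). Lipid droplet fluorescence (488 nm excitation, 500-530 nm channel) was read by laser-scanning cytometry and normalized to 20 uM Triacsin C.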

[5] = biological target: Cytochrome P450 2D6 (Homo sapiens) (UniProt P10635); assay: Cytochrome P450 family 2 subfamily D member 6 (CYP2D6) small molecule antagonists: luciferase biochemical (cell-free) qHTS assay (AID 1645840; active = well fitted curve in the direction sought with a large enough effect in the repeat runs; an effect the other way counts as inactive or inconclusive; also: % is scaled to controls: 0 for no effect and ±100 for the full control effect; nearly all actives have a fitted effect of over 55% in size)
Procedure, shortened: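 P450-Glo CYP2D6 system: proluciferin substrate converted by enzyme to luciferin, read by luminescence proportional to activity. Enzyme-substrate mix with compound 10 min at room temperature, then NADPH regeneration 1 h before detection reagent.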

[6] = biological target: Cytochrome P450 2C9 (Homo sapiens) (UniProt P11712); assay: Cytochrome P450 family 2 subfamily C member 9 (CYP2C9) small molecule antagonists: luciferase biochemical (cell-free) qHTS assay (AID 1645842; active = well fitted curve in the direction sought with a large enough effect in the repeat runs; an effect the other way counts as inactive or inconclusive; also: % is scaled to controls: 0 for no effect and ±100 for the full control effect; nearly all actives have a fitted effect of over 55% in size)
Procedure, shortened: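 P450-Glo CYP2C9 system: proluciferin substrate with enzyme in mix containing 0.4% BSA, 10 min at room temperature, then NADPH regeneration solution added and incubated 1 h at 37C. Detection reagent stopped reaction; luminescence read after 20 min as RLU.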

[7] = biological target: Rap guanine nucleotide exchange factor 3 (Homo sapiens) (UniProt O95398); assay: Confirmatory qHTS for antagonist of cAMP-regulated guanine nucleotide exchange factor 3 (EPAC1) (AID 1645880); also: nearly all actives have a fitted effect of over 55% in size; also: potency is read from the fitted curve at half-maximal effect
Procedure, shortened: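 Released BODIPY-GDP fluoresces less than Rap1-bound BODIPY-GDP; the signal is followed at 480/540 nm at 5-min intervals over 30 min, after 5 min at room temperature. Reactions contain 100 nM EPAC1, 250 nM RAP1B-BODIPY-GDP and 50 uM GDP; results are normalized to ATA and DMSO.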

[8] = biological target: Rap guanine nucleotide exchange factor 3 (Homo sapiens) (UniProt O95398); assay: Confirmatory qHTS for agonist of cAMP-regulated guanine nucleotide exchange factor 3 (EPAC1) (AID 1645881);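 also: EPAC1 catalysed release of BODIPY-GDP from Rap1B seen as fluorescence loss; 100% = effect of cAMP agonist control; nearly all actives have a fitted effect of over 75% in size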
[9] = biological target: Rap guanine nucleotide exchange factor 4 (Homo sapiens) (UniProt Q8WZA2); assay: Confirmatory qHTS for agonist of cAMP-regulated guanine nucleotide exchange factor 4 (EPAC2) (AID 1645884);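 also: nucleotide exchange releases bodipy-GDP from Rap1 and this lowers its fluorescence; % is scaled to controls: 0 for no effect and ±100 for the full control effect; nearly all actives have a fitted effect of over 65% in size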
[10] = biological target: Rap guanine nucleotide exchange factor 4 (Homo sapiens) (UniProt Q8WZA2); assay: Confirmatory qHTS for antagonist of cAMP-regulated guanine nucleotide exchange factor 4 (EPAC2) (AID 1645885); also: nearly all actives have a fitted effect of over 25% in size; also: potency is read from the fitted curve at half-maximal effect
[11] = biological target: Cytochrome P450 1A2 (Homo sapiens) (UniProt P05177); assay: p450-cyp1a2 (AID 410; calls by dose curve; also: potency is read from the fitted curve at half-maximal effect;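 as to activity change, negative = inhibition: -100% = full effect of reference inhibitor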)
Procedure, shortened: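 O-Demethylation of luciferin 6' methyl ether by human CYP1A2 is monitored as luciferase luminescence. Substrate sits at Km (100uM); enzyme is 20nM. Values are scaled to 57 uM furafylline as maximal inhibition.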

[12] = biological target: Glucocorticoid receptor (Homo sapiens) (UniProt P04150); assay: GR-GFP Redistribution (AID 450;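 active = compounds whose dose series gives a full or clear partial fitted curve of increased nuclear translocation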; also: potency is read from the fitted curve at half-maximal effect); conditions: U2OS GR-GFP nuclear translocation, laser cytometry, 2 h
[13] = biological target: Glucocorticoid receptor (Homo sapiens) (UniProt P04150); assay: GR-EFC Redistribution (AID 451; calls by dose curve; also: potency is read from the fitted curve at half-maximal effect); conditions: CHO-K1 GR-EFC translocation, beta-gal luminescence, 2 h
Procedure, shortened: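 Translocation of GR-ED fusion to nuclear EA restores b-gal, read by luminescence after 1 h room-temperature detection. Engineered CHO-K1 biosensor cells, 1,000/well, exposed 2 h at 37 C to titrations up to 46 uM final.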

[14] = biological target: Mitogen-activated protein kinase 10 (Mus musculus) (UniProt Q61831); assay: JNK3 AlphaScreen Assay (AID 530; active = well fitted curve in either direction with a large enough effect, not every such curve was filed as active;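 also: kinase came from lysate of stimulated human HepG2 cells; signal reports phosphorylation of biotinylated GST-cJun 1-79 at Ser73 with 10 µM ATP; % is scaled to controls: 0 for no effect and ±100 for the full control effect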)
Procedure, shortened: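 qHTS titrations with 15 min compound pre-incubation before adding ATP (10 uM final). Read-out: AlphaScreen of Ser73-phosphorylated biotin-GST-cJun using HepG2 lysate JNK3 activated by IL-1β and TNFα.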

[15] = biological target: 3',5'-cyclic-AMP phosphodiesterase 4B (Homo sapiens) (UniProt Q07343); assay: qHTS Assay for Inhibitors of PDE-IV (AID 607; active = well fitted activation curve with a large enough effect in the main read-out, with a control signal flat, not every such curve was filed as active; also: % of control where 0% means no effect)
Procedure, shortened: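 Live HEK293 cells with a modified cyclic nucleotide-gated (CNG) channel report intracellular cAMP via membrane-potential dye fluorescence (ex 535/em 590 nm). Endogenous PDE-IV was targeted. Compounds were tested at up to 22.9 uM final; RO 20-1724 100 uM served as control.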

[16] = biological target: Cytochrome P450 2C9 (Homo sapiens) (UniProt P11712); assay: qHTS Assay for Inhibitors and Substrates of Cytochrome P450 2C9 (AID 883); also: % is scaled to controls: 0 for no effect and ±100 for the full control effect; nearly all actives have a fitted effect of over 60% in size
Procedure, shortened: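 Luminescent read-out of deoxyluciferin hydroxylation, normalized to 57uM sulphaphenazole (AC100). Reaction: 10nM enzyme, 100uM Luciferin-H (equal to KM), 25mM KPO4, 10 min compound preincubation, then 60 min with NADPH regeneration, both at 37C.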

[17] = biological target: Cytochrome P450 2D6 (Homo sapiens) (UniProt P10635); assay: qHTS Assay for Inhibitors and Substrates of Cytochrome P450 2D6 (AID 891); also: potency is read from the fitted curve at half-maximal effect; nearly all actives have a fitted effect of over 60% in size
Procedure, shortened: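 Luminescent read-out of luciferin formed by 5 nM human CYP2D6 demethylating 30 uM Luciferin-ME EGE (Km level) over 60 min at room temperature after NADPH regeneration addition. Data normalized to full inhibition by 1.43 uM quinidine.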

[18] = biological target: Cytochrome P450 2C19 (Homo sapiens) (UniProt P33261); assay: qHTS Assay for Inhibitors and Substrates of Cytochrome P450 2C19 (AID 899); also: potency is read from the fitted curve at half-maximal effect; nearly all actives have a fitted effect of over 60% in size
Procedure, shortened: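 Luminescence readout of luciferin formed from 10uM Luciferin-H EGE (KM level) by 5 nM CYP2C19 in 50mM KPO4. 60 min NADPH-driven reaction at 37C after 10 min compound preincubation; data scaled to 57uM ketoconazole inhibition.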

[19] = biological target: DNA dC->dU-editing enzyme APOBEC-3G (Homo sapiens) (UniProt Q9HC16); assay: qHTS for inhibitors of Vif-A3G interactions: Validation (AID 588379); also: 0% is about no effect
Procedure, shortened: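 Yellow fluorescence (Ex 488, Em 500-530) of Vif-coexpressing HeLa A3G-eYFP cells, scanned by Acumen cytometer, reports blocked A3G degradation. Cells plated at 700/well overnight at 37 deg C before compound addition, then a further overnight compound incubation at 37 deg C.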

[20] = Primary qHTS for small molecule stabilizers of the endoplasmic reticulum resident proteome: Secreted ER Calcium Modulated Protein (SERCaMP) assay (AID 1508630); also: % is scaled to controls: 0 for no effect and ±100 for the full control effect
Procedure, shortened: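 The SH-SY5Y reporter protocol was run at 3 concentrations up to 38.3 uM (primary) or 11 concentrations (follow-up): 16 h compound, 100 nM thapsigargin for 4 h, then extracellular luciferase luminescence.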

[21] = biological target: Cytochrome P450 3A4 (Homo sapiens) (UniProt P08684); assay: qHTS Assay for Activators of Cytochrome P450 3A4 (AID 885); also: nearly all actives have a fitted effect of over 65% in size
Procedure, shortened: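 Using 20nM recombinant human CYP3A4 in potassium phosphate (200mM), substrate Luciferin-PPXE at 25uM, luminescent luciferin detection followed a 60-min RT NADPH reaction; data scaled to 57 uM ketoconazole.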

[22] = biological target: Rap guanine nucleotide exchange factor 3 (Homo sapiens) (UniProt O95398); assay: Counterscreen qHTS for antagonist of cAMP-regulated guanine nucleotide exchange factor 3 (EPAC1) (AID 1645888); also: % of control where 0% means no effect
Procedure, shortened: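 Rap1B-BODIPY-GDP 250 nM + GDP 50 uM; cpds 7-pt, final 9.74 nM–152 uM (activator mode) or from 7.32 nM upwards (inhibitor mode); RT; FI 480/540 nm at 5 and 30 min, then ± cAMP, reread.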

[23] = measured here: cell count channel max response
[24] = measured here: lipid channel max response

Sequence of Cytochrome P450 3A4 (Homo sapiens) (P08684 whole entry, looked up): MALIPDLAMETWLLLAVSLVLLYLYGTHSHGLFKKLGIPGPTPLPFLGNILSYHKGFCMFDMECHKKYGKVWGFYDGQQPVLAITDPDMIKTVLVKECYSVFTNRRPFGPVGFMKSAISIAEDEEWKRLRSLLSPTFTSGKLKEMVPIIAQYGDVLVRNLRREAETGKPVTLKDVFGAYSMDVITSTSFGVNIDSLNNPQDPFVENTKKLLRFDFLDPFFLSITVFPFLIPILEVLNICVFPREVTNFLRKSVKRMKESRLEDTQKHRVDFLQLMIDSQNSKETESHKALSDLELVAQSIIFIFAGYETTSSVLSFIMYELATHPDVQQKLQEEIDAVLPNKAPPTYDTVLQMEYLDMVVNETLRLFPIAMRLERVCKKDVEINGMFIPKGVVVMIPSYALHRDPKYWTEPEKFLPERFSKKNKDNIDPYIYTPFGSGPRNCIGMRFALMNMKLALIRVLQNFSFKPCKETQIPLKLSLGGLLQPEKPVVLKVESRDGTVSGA
Sequence of Rap guanine nucleotide exchange factor 4 (Homo sapiens) (Q8WZA2 whole entry, looked up): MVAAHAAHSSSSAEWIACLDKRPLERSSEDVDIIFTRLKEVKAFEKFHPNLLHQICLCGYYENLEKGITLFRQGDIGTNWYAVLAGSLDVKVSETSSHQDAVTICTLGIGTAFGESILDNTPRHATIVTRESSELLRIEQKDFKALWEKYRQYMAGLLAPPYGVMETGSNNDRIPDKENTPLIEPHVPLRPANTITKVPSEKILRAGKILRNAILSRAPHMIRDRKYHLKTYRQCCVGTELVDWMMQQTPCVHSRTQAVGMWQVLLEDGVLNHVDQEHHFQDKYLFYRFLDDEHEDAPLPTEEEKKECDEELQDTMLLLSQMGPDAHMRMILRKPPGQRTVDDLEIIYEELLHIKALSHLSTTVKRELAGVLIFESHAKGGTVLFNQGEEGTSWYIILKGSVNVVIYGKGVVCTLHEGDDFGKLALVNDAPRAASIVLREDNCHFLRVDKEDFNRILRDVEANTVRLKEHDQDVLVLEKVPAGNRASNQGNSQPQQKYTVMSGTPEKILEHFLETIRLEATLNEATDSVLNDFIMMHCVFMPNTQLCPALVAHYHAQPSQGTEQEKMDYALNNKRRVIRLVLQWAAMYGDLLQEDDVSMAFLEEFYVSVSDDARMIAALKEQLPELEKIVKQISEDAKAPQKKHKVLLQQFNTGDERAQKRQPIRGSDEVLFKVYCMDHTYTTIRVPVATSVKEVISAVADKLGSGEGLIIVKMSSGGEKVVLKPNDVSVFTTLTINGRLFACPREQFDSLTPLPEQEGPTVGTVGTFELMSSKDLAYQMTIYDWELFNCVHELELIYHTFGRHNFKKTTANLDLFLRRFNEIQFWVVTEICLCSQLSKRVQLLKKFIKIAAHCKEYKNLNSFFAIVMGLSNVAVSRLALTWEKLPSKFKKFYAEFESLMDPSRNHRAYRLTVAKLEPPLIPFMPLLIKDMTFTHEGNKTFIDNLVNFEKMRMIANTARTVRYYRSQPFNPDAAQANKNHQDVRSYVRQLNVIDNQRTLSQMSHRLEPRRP
Sequence of Glucocorticoid receptor (Homo sapiens) (P04150 whole entry, looked up, the tested form may be a part): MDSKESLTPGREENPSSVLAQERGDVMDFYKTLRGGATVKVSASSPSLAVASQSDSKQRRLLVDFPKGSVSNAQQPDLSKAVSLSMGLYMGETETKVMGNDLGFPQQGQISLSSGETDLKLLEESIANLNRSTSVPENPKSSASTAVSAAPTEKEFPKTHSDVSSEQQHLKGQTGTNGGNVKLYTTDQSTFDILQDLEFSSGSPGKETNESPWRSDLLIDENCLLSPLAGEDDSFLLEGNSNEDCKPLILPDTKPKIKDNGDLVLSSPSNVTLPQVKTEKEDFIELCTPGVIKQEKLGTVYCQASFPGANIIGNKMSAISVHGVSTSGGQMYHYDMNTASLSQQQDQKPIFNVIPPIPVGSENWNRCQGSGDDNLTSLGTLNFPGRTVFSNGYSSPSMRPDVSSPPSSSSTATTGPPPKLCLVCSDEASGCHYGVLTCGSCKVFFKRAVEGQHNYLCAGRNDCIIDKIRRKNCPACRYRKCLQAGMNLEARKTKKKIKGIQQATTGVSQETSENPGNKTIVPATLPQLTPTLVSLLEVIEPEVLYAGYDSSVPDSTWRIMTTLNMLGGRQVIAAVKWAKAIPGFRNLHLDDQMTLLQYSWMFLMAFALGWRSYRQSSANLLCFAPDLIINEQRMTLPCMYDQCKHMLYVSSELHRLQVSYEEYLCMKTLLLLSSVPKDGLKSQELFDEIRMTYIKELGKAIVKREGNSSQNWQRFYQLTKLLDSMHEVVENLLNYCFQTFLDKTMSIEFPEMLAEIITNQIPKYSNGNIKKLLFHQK
Sequence of Rap guanine nucleotide exchange factor 3 (Homo sapiens) (O95398 whole entry, looked up): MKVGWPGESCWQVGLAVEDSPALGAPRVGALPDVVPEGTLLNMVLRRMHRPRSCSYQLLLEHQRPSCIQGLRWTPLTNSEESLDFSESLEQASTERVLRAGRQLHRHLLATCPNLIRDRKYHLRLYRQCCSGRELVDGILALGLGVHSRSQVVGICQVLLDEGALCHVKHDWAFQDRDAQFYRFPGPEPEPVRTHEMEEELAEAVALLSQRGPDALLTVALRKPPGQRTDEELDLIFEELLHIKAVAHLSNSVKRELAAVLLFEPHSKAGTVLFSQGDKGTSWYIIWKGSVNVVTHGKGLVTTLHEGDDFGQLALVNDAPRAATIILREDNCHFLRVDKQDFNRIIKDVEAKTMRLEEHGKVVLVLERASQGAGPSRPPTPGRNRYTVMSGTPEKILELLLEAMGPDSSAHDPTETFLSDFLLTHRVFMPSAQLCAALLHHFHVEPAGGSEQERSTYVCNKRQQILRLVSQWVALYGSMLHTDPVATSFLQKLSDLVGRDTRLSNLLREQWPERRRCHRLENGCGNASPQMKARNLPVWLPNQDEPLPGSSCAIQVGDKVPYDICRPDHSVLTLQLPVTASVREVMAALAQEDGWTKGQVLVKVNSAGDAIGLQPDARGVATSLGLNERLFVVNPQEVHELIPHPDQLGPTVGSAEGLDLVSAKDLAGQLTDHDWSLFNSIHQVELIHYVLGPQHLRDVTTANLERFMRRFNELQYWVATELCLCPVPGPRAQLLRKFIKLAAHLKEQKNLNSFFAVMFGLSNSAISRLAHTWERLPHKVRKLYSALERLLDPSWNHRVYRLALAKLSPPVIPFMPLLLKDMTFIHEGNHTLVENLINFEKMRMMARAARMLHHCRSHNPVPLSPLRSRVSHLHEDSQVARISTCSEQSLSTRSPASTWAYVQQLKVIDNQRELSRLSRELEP
Sequence of Cytochrome P450 2D6 (Homo sapiens) (P10635 whole entry, looked up): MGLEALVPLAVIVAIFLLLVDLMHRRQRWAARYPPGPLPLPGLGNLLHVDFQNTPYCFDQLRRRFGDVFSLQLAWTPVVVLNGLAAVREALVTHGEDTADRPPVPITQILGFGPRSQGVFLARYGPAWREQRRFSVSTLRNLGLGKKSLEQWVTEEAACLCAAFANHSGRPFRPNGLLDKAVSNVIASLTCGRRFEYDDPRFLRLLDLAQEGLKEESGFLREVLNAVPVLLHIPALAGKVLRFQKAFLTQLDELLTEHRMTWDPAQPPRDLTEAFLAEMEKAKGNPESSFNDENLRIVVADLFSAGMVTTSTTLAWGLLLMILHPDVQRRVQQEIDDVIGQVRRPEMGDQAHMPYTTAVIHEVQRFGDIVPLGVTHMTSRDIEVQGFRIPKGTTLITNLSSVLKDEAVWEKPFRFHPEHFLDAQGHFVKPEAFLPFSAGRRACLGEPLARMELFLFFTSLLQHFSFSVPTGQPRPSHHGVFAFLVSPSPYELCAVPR
Sequence of Cytochrome P450 1A2 (Homo sapiens) (P05177 whole entry, looked up): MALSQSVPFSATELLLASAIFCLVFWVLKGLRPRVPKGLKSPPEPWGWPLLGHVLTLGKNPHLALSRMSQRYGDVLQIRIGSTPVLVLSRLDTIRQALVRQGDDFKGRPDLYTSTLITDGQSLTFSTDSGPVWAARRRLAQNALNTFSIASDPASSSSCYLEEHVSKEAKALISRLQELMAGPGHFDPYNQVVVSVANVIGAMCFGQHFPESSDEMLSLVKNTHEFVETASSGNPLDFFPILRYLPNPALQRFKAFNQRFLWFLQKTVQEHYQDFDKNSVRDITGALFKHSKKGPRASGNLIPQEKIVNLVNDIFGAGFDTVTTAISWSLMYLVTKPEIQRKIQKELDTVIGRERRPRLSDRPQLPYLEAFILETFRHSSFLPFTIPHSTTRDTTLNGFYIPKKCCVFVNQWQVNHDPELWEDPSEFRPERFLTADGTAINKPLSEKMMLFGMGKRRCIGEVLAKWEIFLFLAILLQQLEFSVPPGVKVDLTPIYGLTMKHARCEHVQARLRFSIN
Sequence of Cytochrome P450 2C9 (Homo sapiens) (P11712 whole entry, looked up): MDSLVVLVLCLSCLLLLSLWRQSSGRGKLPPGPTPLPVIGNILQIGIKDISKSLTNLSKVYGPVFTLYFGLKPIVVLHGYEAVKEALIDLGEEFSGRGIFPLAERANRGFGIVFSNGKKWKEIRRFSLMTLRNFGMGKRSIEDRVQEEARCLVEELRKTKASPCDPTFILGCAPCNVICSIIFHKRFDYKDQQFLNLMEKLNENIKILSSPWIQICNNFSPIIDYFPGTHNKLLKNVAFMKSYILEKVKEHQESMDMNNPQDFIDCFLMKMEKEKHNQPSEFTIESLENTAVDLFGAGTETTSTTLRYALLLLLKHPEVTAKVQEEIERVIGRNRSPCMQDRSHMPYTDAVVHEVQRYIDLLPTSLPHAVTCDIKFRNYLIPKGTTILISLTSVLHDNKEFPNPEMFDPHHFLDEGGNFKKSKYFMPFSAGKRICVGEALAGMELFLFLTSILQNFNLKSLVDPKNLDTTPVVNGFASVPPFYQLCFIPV

NC(Cc1ccc(O)c(O)c1)C(=O)O (stereo unspecified)
20.4%: max response [4, 24]
active: Potency [7] 1.4 µM | Potency [10] 44.1 µM
4.16%: max response [4, 23]
inactive: Potency [1] | Potency [2] | outcome [3] | activity change, negative = inhibition [4] 11.6% | Potency [5] | Potency [6] | Potency [8] | Potency [9]

COc1cc2c(cc1OC)C(=O)Cc1ccc3c(c1CN(C)CC2)OCO3
inactive: Potency [11] | Potency [12] > 46 µM | Potency [13] > 46 µM | Potency [14] | Potency [15] | Potency [16] | Potency [1] | outcome [19] | outcome [20]
active: Potency [17] 0.0251 µM | Potency [18] 10 µM

CCCC[P+](CCCC)(CCCC)Cc1ccc(NC(=O)[C@@H](Cc2ccc3ccccc3c2)NC(=NC2CCCCC2)NC2CCCCC2)cc1
active: Potency [11] 31.6 µM
inactive: Potency [12] > 46 µM | Potency [13] > 46 µM | Potency [21] | outcome [19] | outcome [20]

C=CCc1ccc(OC(=O)c2ccccc2)c(OC)c1
active: Potency [1] 5.01 µM
5.85%: max response [4, 23]
inactive: Potency [21] | Potency [2] | outcome [3] | activity change, negative = inhibition [4] 6.62% | Potency [7] | Potency [8] | Potency [9] | activity change, negative = inhibition [10] -4.91% [at 12.7 µM] | activity change, negative = inhibition [22] -3.32% [at 30.8 µM]
15.6%: max response [4, 24]

— PubChem BioAssay (NCATS)
